Experimental data: PubChem BioAssay AID588790 (National Center for Advancing Translational Sciences (NCATS), 2011)
Among all 1,200 compounds or so, about 85 (7%) were called active. Calls follow the shape of the full dose curve. The entries come from a sample that favours actives as a whole. Where a call stands in place of a potency, no number is given.

Each compound was assayed against Beta-2 adrenergic receptor (Homo sapiens) (UniProt P07550) (assay: qHTS assay of beta-arrestin-biased ligands of beta2-adrenergic receptor: Hit Validation with GloSensor). Settings: W9-Glo22F cells, GloSensor cAMP luminescence, beta2AR agonism; activation: at 46.1 µM (top of the series).
Sequence of Beta-2 adrenergic receptor (Homo sapiens) (P07550 whole entry, looked up): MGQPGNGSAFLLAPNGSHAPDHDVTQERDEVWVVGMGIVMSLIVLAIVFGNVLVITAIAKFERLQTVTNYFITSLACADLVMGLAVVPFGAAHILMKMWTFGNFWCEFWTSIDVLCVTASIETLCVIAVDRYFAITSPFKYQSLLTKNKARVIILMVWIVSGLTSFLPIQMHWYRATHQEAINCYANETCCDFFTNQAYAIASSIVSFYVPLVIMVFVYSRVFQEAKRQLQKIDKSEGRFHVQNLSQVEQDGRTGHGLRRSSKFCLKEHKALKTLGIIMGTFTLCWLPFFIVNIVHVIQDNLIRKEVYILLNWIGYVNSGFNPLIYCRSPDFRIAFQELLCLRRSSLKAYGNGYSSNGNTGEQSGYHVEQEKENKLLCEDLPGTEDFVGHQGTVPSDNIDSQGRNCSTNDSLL
How it was run: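 Luminescence measured 10 min after GloSensor reagent addition at room temperature. Preceded by compound pinning onto W9-Glo22F cells that had been cultured overnight at 37 deg C under 5% CO2.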
Potency is read from the fitted curve at half-maximal effect.

Row | SMILES | Potency
1 | Oc1ccc(NCc2cccs2)cc1 | inactive
2 | COC(=O)C1=C(C)N(Cc2ccc(C)cc2)C(=O)/C1=C\c1ccc(O)c(OC)c1 | inactive
3 | O=C(O)CC1S/C(=N/N=C2CCCCC2)N(c2ccccc2)C1=O (stereo not given) | inactive
4 | Cc1cc(C(=O)CN2C(=O)NC3(CCCc4ccccc43)C2=O)c(C)n1C (stereo not given) | inactive
5 | O=C(CSc1cccc2cccnc12)N1CCCC1 | inactive
6 | O=C(COC(=O)c1n[nH]c(=O)c2ccccc12)NCc1ccccc1 | inactive
7 | CCCCCC(=O)Nc1cccc(C2=NOC3(C2)C[C@@H](C(N)=O)N(C(=O)CC(c2ccccc2)c2ccccc2)C3)c1 (stereo not given in full) | inactive
8 | CC(CCc1ccccc1)NCC(O)c1cccc([N+](=O)[O-])c1 (stereo not given) | 0.0206 µM (active)
9 | O=C(CNC(=O)C(c1ccccc1)c1ccccc1)N/N=C\c1cccc(O)c1 | inactive
10 | C/C(=N\NC(=O)c1c[nH]c2ccccc12)c1ccc(C)s1 | inactive
11 | CCCC(=O)NC(=S)Nc1ccc(Cl)cn1 | inactive
12 | S=c1[nH]c2cc(-c3ccccc3)ccc2o1 | inactive
13 | CN1CCN(C(=S)NC(=O)c2ccc(Br)cc2)CC1 | 10.3 µM (active)
14 | COC(=O)COc1cccc2c(=O)n(CC(=O)Nc3ccc4c(c3)OCCO4)ccc12 | inactive
15 | CCOC(=O)N1C/C(=C\c2ccccc2)C(=O)/C(=C/c2ccccc2)C1 | inactive
16 | CCOC(=O)C1=CN(Cc2cccc(-c3cccnc3)c2)S(=O)(=O)N(CC)C1C (stereo not given) | inactive
17 | COc1ccc(NS(=O)(=O)c2ccc3oc(SC4CCOC4=O)nc3c2)cc1 (stereo not given) | inactive
18 | COc1ccc(C(=O)C2CCCN(Cc3cnc(N4CCCC4)s3)C2)cc1OC (stereo not given) | inactive
19 | CCn1c(SCC(=O)N/N=C/C=C\c2ccco2)nc2ccccc21 | inactive
20 | CCCOc1ccc(C(=O)Nc2nc(C)c(Cc3ccc4c(c3)OCO4)s2)cc1 | inactive
21 | Clc1cccc(Cl)c1C1Nc2cccc3cccc(c23)N1 | inactive
22 | CCCCC(=O)N1CCCC(c2nc(-c3cccc(OC)c3)no2)C1 (stereo not given) | inactive
23 | O=C(CS(=O)(=O)c1ccccc1)Nc1nc2ccccc2s1 | inactive
24 | O=C(c1ccccc1)c1ccc2nc(-c3ccco3)c(-c3ccco3)nc2c1 | 32.6 µM (active)
25 | c1coc(CNc2nc3nonc3nc2NCc2ccco2)c1 | inactive
26 | Cc1ccc(C(=O)N/C(=C\c2ccco2)C(=O)NCCc2c[nH]c3ccccc23)cc1 | inactive
27 | O=c1[nH]c(CSc2ccccn2)nc2c1cnn2-c1ccccc1 | 11.6 µM (active)
28 | CC(C)CC(=O)NC(=S)Nc1ccc(Cl)cn1 | inactive
29 | Cc1ccc(Nc2nc(CSc3nnc(-c4ccccc4C)n3C)cs2)cc1 | inactive
30 | CCC(NC(C)C)C(O)c1ccc(O)c(O)c1 (stereo not given) | 0.0065 µM (active)
